Test results reported in PubChem BioAssay (NCI).
About 83,000 compounds went through this panel and 20% of them were active in at least one assay; those are over-represented in the sample as a whole.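 The endpoint reported here, percent growth, reads 100 for growth as untreated, 0 for no net growth and -100 for all cells dead.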 The source made the active and inactive calls. How the source made its calls: active means growth percent below 10; inactive means the rest.

Key:
Test in all cases: NCI-60 one-dose screen, 48 h (100 = growth as untreated, 0 = no growth, -100 = all killed)
DU-145 prostate = settings: 10 µM unless noted
K-562 leukemia = settings: 10 µM unless noted
MALME-3M melanoma = settings: 10 µM unless noted
MDA-MB-231 breast = settings: 10 µM unless noted
RXF 393 renal = settings: 10 µM unless noted
SF-268 CNS = settings: 10 µM unless noted
SF-295 CNS = settings: 10 µM unless noted
SF-539 CNS = settings: 10 µM unless noted
UACC-257 melanoma = settings: 10 µM
M14 melanoma = settings: 10 µM unless noted
HCT-15 colon = settings: 10 µM unless noted
HT29 colon = settings: 10 µM unless noted
SNB-75 CNS = settings: 10 µM unless noted
SNB-19 CNS = settings: 10 µM unless noted
U251 CNS = settings: 10 µM unless noted
PC-3 prostate = settings: 10 µM unless noted
SK-MEL-5 melanoma = settings: 10 µM unless noted
UACC-62 melanoma = settings: 10 µM unless noted
LOX IMVI melanoma = settings: 10 µM unless noted
SK-MEL-28 melanoma = settings: 10 µM unless noted

Measured: growth

CCOC(=O)c1nn(-c2ccc(C)cc2)c(=O)c2c(N)c(C#N)c(-c3ccc(OC)cc3)cc12
inactive: DU-145 prostate 109% | K-562 leukemia 118% | MALME-3M melanoma 93.8% | MDA-MB-231 breast 84.8% | RXF 393 renal 104% | SF-268 CNS 95.5% | SF-295 CNS 103% | SF-539 CNS 102% | UACC-257 melanoma 107% | M14 melanoma 102% | HCT-15 colon 99.2% | HT29 colon 99.4% | SNB-75 CNS 67.3% | SNB-19 CNS 91.3% | U251 CNS 103% | PC-3 prostate 94.8% | SK-MEL-5 melanoma 99.9% | UACC-62 melanoma 94.9% | LOX IMVI melanoma 95.5% | SK-MEL-28 melanoma 100%

COc1ccc(NC(=O)[C@H](C)N)cc1C(=O)Nc1cccc(-c2cc(=O)c3c(OC)c(OC)c(OC)cc3o2)c1
inactive: DU-145 prostate 60.8% | K-562 leukemia 52.6% | MALME-3M melanoma 86.5% | MDA-MB-231 breast 62.3% | RXF 393 renal 71.9% | SF-268 CNS 66.6% | SF-295 CNS 64.6% | SF-539 CNS 71.9% | UACC-257 melanoma 109% | M14 melanoma 104% | HCT-15 colon 49.6% | HT29 colon 69.8% | SNB-75 CNS 84.5% | SNB-19 CNS 65.8% | U251 CNS 56.3% | PC-3 prostate 71.6% | SK-MEL-5 melanoma 57.9% | UACC-62 melanoma 63.5% | LOX IMVI melanoma 49.8% | SK-MEL-28 melanoma 88.2%

Cc1nn(-c2ccccc2)c2nc(CCl)[nH]c(=O)c12
inactive: DU-145 prostate 83.6% | K-562 leukemia 19.2% | MALME-3M melanoma 103% | MDA-MB-231 breast 88.4% | RXF 393 renal 99.2% | SF-268 CNS 106% | SF-295 CNS 109% | SF-539 CNS 36.9% | UACC-257 melanoma 97.9% | M14 melanoma 99% | HCT-15 colon 90.6% | HT29 colon 106% | SNB-75 CNS 93.9% | SNB-19 CNS 89.4% | U251 CNS 101% | PC-3 prostate 102% | SK-MEL-5 melanoma 98.7% | UACC-62 melanoma 96.2% | SK-MEL-28 melanoma 110%
active: LOX IMVI melanoma 2.09%

CCCCCCNC(=O)Oc1ccc(/C(=C(/C)c2ccc(OC)cc2)c2ccc(OCCN3CCCC3)cc2)cc1
active: K-562 leukemia 6.93% | MALME-3M melanoma -13.6% | UACC-257 melanoma 2.85% | M14 melanoma -35.5% | LOX IMVI melanoma -39.1%
inactive: DU-145 prostate 91.6% | MDA-MB-231 breast 65.7% | RXF 393 renal 61.9% | SF-268 CNS 83.6% | SF-295 CNS 46.8% | SF-539 CNS 37.7% | HCT-15 colon 17.3% | HT29 colon 13.9% | SNB-75 CNS 85.5% | SNB-19 CNS 72.2% | U251 CNS 58.6% | PC-3 prostate 67.7% | SK-MEL-5 melanoma 53.7% | UACC-62 melanoma 74.2% | SK-MEL-28 melanoma 60.3%

C/C(=N/Nc1nc(N/N=C(/C)c2ccc([N+](=O)[O-])cc2)nc(N2CCOCC2)n1)c1ccc([N+](=O)[O-])cc1
inactive: DU-145 prostate 81% | K-562 leukemia 79.7% | MALME-3M melanoma 69.4% | MDA-MB-231 breast 43.5% | RXF 393 renal 69.2% | SF-268 CNS 96% | SF-295 CNS 66.5% | SF-539 CNS 15.5% | UACC-257 melanoma 99.2% | M14 melanoma 74.5% | HCT-15 colon 66.1% | HT29 colon 80.6% | SNB-75 CNS 80.6% | SNB-19 CNS 63.1% | U251 CNS 92.6% | PC-3 prostate 76.6% | SK-MEL-5 melanoma 67.1% | UACC-62 melanoma 85.3% | LOX IMVI melanoma 38.9% | SK-MEL-28 melanoma 83.8%

CC(C)Sc1nc(NC2CC2)c(C#N)c(-c2ccccc2)n1
inactive: DU-145 prostate 99.1% | K-562 leukemia 87.6% | MALME-3M melanoma 57.1% | MDA-MB-231 breast 82% | RXF 393 renal 77.5% | SF-268 CNS 95.8% | SF-295 CNS 72% | SF-539 CNS 82.2% | UACC-257 melanoma 102% | M14 melanoma 95.1% | HCT-15 colon 92.4% | HT29 colon 91.1% | SNB-75 CNS 34.7% | SNB-19 CNS 90% | U251 CNS 85.1% | PC-3 prostate 92.5% | SK-MEL-5 melanoma 100% | UACC-62 melanoma 87.6% | LOX IMVI melanoma 67.9% | SK-MEL-28 melanoma 98.7%

CCNCc1c(-c2cccc(OC(F)(F)F)c2)[nH]c2ccc(N3CCCC3)cc2c1=O
inactive: DU-145 prostate 15% | MALME-3M melanoma 39.5% | MDA-MB-231 breast 20% | SF-268 CNS 45.1% | UACC-257 melanoma 62.2% | SNB-19 CNS 19.8% | U251 CNS 20% | PC-3 prostate 14.6% | SK-MEL-5 melanoma 15.5% | UACC-62 melanoma 30.3% | LOX IMVI melanoma 21.9% | SK-MEL-28 melanoma 48%
active: K-562 leukemia 6.77% | RXF 393 renal -9.04% | SF-295 CNS 3.08% | SF-539 CNS 2.73% | M14 melanoma -0.303% | HCT-15 colon 9.2% | HT29 colon 7.01% | SNB-75 CNS -5.02%

CCN1C(=O)N(CC)C2SC(N/N=C/c3ccc(F)cc3)=NC21 (stereo not given)
active: SF-539 CNS -4.01% | HT29 colon 3.77%
inactive: DU-145 prostate 16% | K-562 leukemia 14.2% | MALME-3M melanoma 54.7% | MDA-MB-231 breast 32.4% | RXF 393 renal 47.3% | SF-268 CNS 42.4% | SF-295 CNS 12.1% | UACC-257 melanoma 57.8% | M14 melanoma 14.6% | HCT-15 colon 14.9% | SNB-75 CNS 38.2% | SNB-19 CNS 28.1% | U251 CNS 15% | PC-3 prostate 30.3% | SK-MEL-5 melanoma 15.3% | UACC-62 melanoma 33.6% | LOX IMVI melanoma 14.1% | SK-MEL-28 melanoma 58.9%

CN1CCN(c2nc(-c3csc(-c4ccncc4)n3)cc3ccccc23)CC1
active: RXF 393 renal -26.5% | UACC-257 melanoma -1.71% | M14 melanoma -18.5%
inactive: DU-145 prostate 65.3% | K-562 leukemia 11% | MALME-3M melanoma 30.7% | MDA-MB-231 breast 63% | SF-268 CNS 72.8% | SF-295 CNS 45.8% | SF-539 CNS 52.6% | HCT-15 colon 17% | HT29 colon 26.5% | SNB-75 CNS 62.5% | SNB-19 CNS 77.6% | U251 CNS 49.1% | PC-3 prostate 59.8% | SK-MEL-5 melanoma 70.4% | UACC-62 melanoma 26.6% | LOX IMVI melanoma 11.4% | SK-MEL-28 melanoma 28.8%

O=c1[nH]c(CCl)nc2c1cnn2-c1ccccc1
active: LOX IMVI melanoma -38.5%
inactive: DU-145 prostate 98.6% | K-562 leukemia 87.5% | MALME-3M melanoma 110% | MDA-MB-231 breast 101% | RXF 393 renal 94.1% | SF-268 CNS 99.9% | SF-295 CNS 110% | SF-539 CNS 97.1% | UACC-257 melanoma 96.2% | M14 melanoma 95.7% | HCT-15 colon 99.9% | HT29 colon 115% | SNB-75 CNS 93.6% | SNB-19 CNS 96.4% | U251 CNS 103% | PC-3 prostate 105% | SK-MEL-5 melanoma 99% | UACC-62 melanoma 96.2% | SK-MEL-28 melanoma 107%

Nc1nc(-c2cccc([N+](=O)[O-])c2)c(N=Nc2ccccc2Cl)s1
inactive: DU-145 prostate 52.6% | K-562 leukemia 52.5% | MALME-3M melanoma 111% | MDA-MB-231 breast 54.1% | SF-268 CNS 68.4% | SF-295 CNS 70.8% | SF-539 CNS 17.8% | UACC-257 melanoma 104% | M14 melanoma 77.7% | HCT-15 colon 48.9% | HT29 colon 87.1% | SNB-75 CNS 76.8% | SNB-19 CNS 82% | U251 CNS 43.9% | PC-3 prostate 64.9% | SK-MEL-5 melanoma 80.8% | UACC-62 melanoma 71.6% | LOX IMVI melanoma 25.3% | SK-MEL-28 melanoma 93.7%
active: RXF 393 renal -13.6%

O=C(NNc1nc2cc(F)c(F)cc2n2cccc12)c1ncccn1
active: M14 melanoma 1.46% | SNB-75 CNS -1.51% | SK-MEL-5 melanoma -70.7%
inactive: DU-145 prostate 26.8% | K-562 leukemia 20.8% | MALME-3M melanoma 32.7% | MDA-MB-231 breast 42.1% | RXF 393 renal 48.8% | SF-268 CNS 17.3% | SF-295 CNS 14.7% | SF-539 CNS 10.9% | UACC-257 melanoma 14.5% | HCT-15 colon 28.8% | HT29 colon 34.3% | SNB-19 CNS 25.8% | U251 CNS 18.3% | PC-3 prostate 32.4% | UACC-62 melanoma 18.3% | LOX IMVI melanoma 16.1% | SK-MEL-28 melanoma 25.7%

Cc1cnc2nc(NN)[nH]n12
inactive: DU-145 prostate 109% | K-562 leukemia 103% | MALME-3M melanoma 102% | MDA-MB-231 breast 106% | RXF 393 renal 119% | SF-268 CNS 99.8% | SF-295 CNS 95.2% | SF-539 CNS 100% | UACC-257 melanoma 101% | M14 melanoma 101% | HCT-15 colon 101% | HT29 colon 103% | SNB-75 CNS 95.6% | SNB-19 CNS 95.3% | U251 CNS 101% | PC-3 prostate 98.3% | SK-MEL-5 melanoma 99.8% | UACC-62 melanoma 95.6% | LOX IMVI melanoma 87.5% | SK-MEL-28 melanoma 108%

CSc1nccc(-c2c(-c3ccc(F)c(OCc4ccc(F)cc4)c3)nc3sccn23)n1
inactive: DU-145 prostate 88.5% | K-562 leukemia 59.7% | MALME-3M melanoma 104% | MDA-MB-231 breast 65.8% | RXF 393 renal 84% | SF-268 CNS 83.9% | SF-295 CNS 80.3% | SF-539 CNS 73.3% | UACC-257 melanoma 64.4% | M14 melanoma 89% | HCT-15 colon 64.6% | HT29 colon 67.8% | SNB-75 CNS 113% | SNB-19 CNS 72.6% | U251 CNS 60.2% | PC-3 prostate 55.2% | SK-MEL-5 melanoma 19.2% | UACC-62 melanoma 38% | LOX IMVI melanoma 74% | SK-MEL-28 melanoma 87.5%

CCOC(=O)c1c(NCC(=O)Nc2ccc(Br)cc2)sc2c1CCCC2
inactive: DU-145 prostate 66.7% | K-562 leukemia 10.8% | MALME-3M melanoma 21.7% | MDA-MB-231 breast 36.5% | SF-268 CNS 58.4% | SF-295 CNS 39.1% | SF-539 CNS 12% | UACC-257 melanoma 76.2% | M14 melanoma 46.3% | HT29 colon 25.7% | SNB-75 CNS 46.2% | SNB-19 CNS 56.7% | PC-3 prostate 55% | SK-MEL-5 melanoma 39.8% | UACC-62 melanoma 46.9% | SK-MEL-28 melanoma 67.6%
active: RXF 393 renal -50.1% | HCT-15 colon -14.2% | U251 CNS -6.08% | LOX IMVI melanoma 4.11%
